Several values for one entry are separate records, joined by “and”; a condition that tells them apart may be missing. Equal entries are not always repeated. In all, about 5,300 compounds were measured (“PER2::LUC luminescence relative to vehicle control”: median about 0.96, highest 2% from about 1.3 on). This excerpt belongs to a sample that is enriched for the highest values.
Test system: mPer2Luc MEF
Test: PER2::LUC luminescence relative to vehicle control (fold of vehicle); higher = higher PER2::LUC reporter signal
Details: 10 µM
Method in brief: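 The value is PER2::LUC luminescence expressed as fold of vehicle control. Mouse embryonic fibroblasts carrying the mPer2Luc reporter were seeded at ~3000 cells per well in 384-well plates and grown in DMEM with 10% FBS at 37 °C and 5% CO2. Compounds from commercial libraries were added at 10 μM 48 h after seeding, and luminescence was read with the ONE-Glo luciferase assay system 24 h and 30 h after treatment, followed by an alamarBlue viability assay.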

## CC(C)=CCC/C(C)=C/CC/C(C)=C/CC/C(C)=C/C(=O)O
Time after treatment 24 h
  PER2::LUC luminescence: 1.07
Time after treatment 30 h
  PER2::LUC luminescence: 0.976

## O=C(O)c1cc(-c2ccccc2)nc2ccccc12
Time after treatment 24 h
  PER2::LUC luminescence: 0.91
Time after treatment 30 h
  PER2::LUC luminescence: 1.12

## O=C(NCc1cccs1)c1cc2nc(-c3ccco3)cc(C(F)(F)Cl)n2n1
Time after treatment 24 h
  PER2::LUC luminescence: 1.03
Time after treatment 30 h
  PER2::LUC luminescence: 1.11

## O=C(O)/C=C/C=C/c1ccc2c(c1)OCO2
Time after treatment 24 h
  PER2::LUC luminescence: 1.07
Time after treatment 30 h
  PER2::LUC luminescence: 1.03

## NCC(O)c1ccc(O)c(O)c1 (configuration not stated)
Time after treatment 24 h
  PER2::LUC luminescence: 1.47
Time after treatment 30 h
  PER2::LUC luminescence: 1.55

## COc1cc(Nc2nc3c(s2)CCCC3c2ccc(F)cc2)ccc1-n1cnc(C)c1 (configuration not stated)
Time after treatment 24 h
  PER2::LUC luminescence: 1.05
Time after treatment 30 h
  PER2::LUC luminescence: 1.02

## COc1cc(C)c(/C=C/C(C)=C/C=C/C(C)=C/C(=O)O)c(C)c1C
Time after treatment 24 h
  PER2::LUC luminescence: 1.82
Time after treatment 30 h
  PER2::LUC luminescence: 2.04

## O=C(c1ccc2c(c1)OCO2)N1CCCCC1
Time after treatment 24 h
  PER2::LUC luminescence: 1
Time after treatment 30 h
  PER2::LUC luminescence: 0.843

## O=C(NCCN1CCOCC1)c1ccc(Cl)cc1
Time after treatment 24 h
  PER2::LUC luminescence: 1.09 and 1.08
Time after treatment 30 h
  PER2::LUC luminescence: 0.965 and 1.2

## O=C(c1ccc(CN2CCOCC2)cc1)N1CCN(C2CC2)CC1
Time after treatment 24 h
  PER2::LUC luminescence: 1.07
Time after treatment 30 h
  PER2::LUC luminescence: 0.963

## O=c1cc(-c2ccccc2F)[nH]c2cc3c(cc12)OCO3
Time after treatment 24 h
  PER2::LUC luminescence: 0.9
Time after treatment 30 h
  PER2::LUC luminescence: 0.871

## CC(C)=CC[C@@H](OC(=O)C=C(C)C)C1=CC(=O)c2c(O)ccc(O)c2C1=O
Time after treatment 24 h
  PER2::LUC luminescence: 1.03
Time after treatment 30 h
  PER2::LUC luminescence: 1.03

## Nc1ccc(-c2nc3ccc(-c4nc5ccc(N)cc5[nH]4)cc3[nH]2)cc1
Time after treatment 24 h
  PER2::LUC luminescence: 0.876
Time after treatment 30 h
  PER2::LUC luminescence: 0.866

## C/C=C\c1ccc(OC)cc1
Time after treatment 24 h
  PER2::LUC luminescence: 1
Time after treatment 30 h
  PER2::LUC luminescence: 1.03

## CC12CCc3occc3C1CCC13CC(=O)C(CCC12)C3 (configuration not stated)
Time after treatment 24 h
  PER2::LUC luminescence: 0.996
Time after treatment 30 h
  PER2::LUC luminescence: 0.94

## COc1c(O)c2c(=O)cc(OC)c3c4c(OC)cc(=O)c5c(O)c(OC)c6c(c(c1CC(C)=C6C(C)=O)c23)c54
Time after treatment 24 h
  PER2::LUC luminescence: 0.779
Time after treatment 30 h
  PER2::LUC luminescence: 0.948

## O=C1/C(=C/c2cc(Br)c(O)c(Br)c2)COC/C1=C\c1cc(Br)c(O)c(Br)c1
Time after treatment 24 h
  PER2::LUC luminescence: 0.259
Time after treatment 30 h
  PER2::LUC luminescence: 0.258

## CC1=C(/C=C/C(C)=C/C=C/C(C)=C/C(=O)O)C(C)(C)CCC1O (configuration not stated)
Time after treatment 24 h
  PER2::LUC luminescence: 0.928
Time after treatment 30 h
  PER2::LUC luminescence: 1.06

## CC(CC(=O)O)C(N)C(=O)O (racemic)
Time after treatment 24 h
  PER2::LUC luminescence: 0.979
Time after treatment 30 h
  PER2::LUC luminescence: 0.922

## O=C(/C=C/C=C/c1ccc2c(c1)OCO2)N1CCCCC1
Time after treatment 24 h
  PER2::LUC luminescence: 1.5
Time after treatment 30 h
  PER2::LUC luminescence: 1.42

## COc1cc(N2CCOCC2)ccc1Nc1ncc(F)c(Nc2ccccc2NS(C)(=O)=O)n1
Time after treatment 24 h
  PER2::LUC luminescence: 0.771
Time after treatment 30 h
  PER2::LUC luminescence: 0.673

## COc1cc2c(c(OC)c1OC)-c1ccc(OC)c(=O)cc1[C@@H](NC=O)CC2
Time after treatment 24 h
  PER2::LUC luminescence: 0.938
Time after treatment 30 h
  PER2::LUC luminescence: 0.84

## CC(=O)O[C@H]1CC[C@]2(C)C3CC[C@@]4(C)[C@H](C5CC(C6OC6(C)C)OC5O)CC[C@]4(C)C3=CC[C@H]2C1(C)C (some centres not stated)
Time after treatment 24 h
  PER2::LUC luminescence: 1.14
Time after treatment 30 h
  PER2::LUC luminescence: 1.08

## C[C@@H](O)[C@H](NC(=O)c1ccc(C#Cc2ccc(CN3CCOCC3)cc2)cc1)C(=O)NO
Time after treatment 24 h
  PER2::LUC luminescence: 1.32
Time after treatment 30 h
  PER2::LUC luminescence: 1.62

## Nc1nc(Nc2ccc3c(c2)CCC(N2CCCC2)CC3)nn1-c1cc2c(nn1)-c1ccccc1CCC2 (configuration not stated)
Time after treatment 24 h
  PER2::LUC luminescence: 0.438
Time after treatment 30 h
  PER2::LUC luminescence: 0.375

## NCC(O)c1ccc(O)c(O)c1 (racemic)
Time after treatment 24 h
  PER2::LUC luminescence: 1.04
Time after treatment 30 h
  PER2::LUC luminescence: 1.12

## C=CCSSSCC=C
Time after treatment 24 h
  PER2::LUC luminescence: 1.32
Time after treatment 30 h
  PER2::LUC luminescence: 1.05

## Nc1ccc(-c2ccc3ccccc3n2)cc1
Time after treatment 24 h
  PER2::LUC luminescence: 1.74
Time after treatment 30 h
  PER2::LUC luminescence: 1.29

## COc1cc(/C=C/C(=O)O)cc(OC)c1OC
Time after treatment 24 h
  PER2::LUC luminescence: 0.994
Time after treatment 30 h
  PER2::LUC luminescence: 0.955

## Cn1nnnc1SCC1=C(C(=O)O)N2C(=O)[C@@H](NC(=O)C(OC=O)c3ccccc3)[C@H]2SC1 (some centres not stated)
Time after treatment 24 h
  PER2::LUC luminescence: 0.605
Time after treatment 30 h
  PER2::LUC luminescence: 0.705

## NC[C@@H](O)c1ccc(O)c(O)c1
Time after treatment 24 h
  PER2::LUC luminescence: 1.26
Time after treatment 30 h
  PER2::LUC luminescence: 1.04

From the supplement of paper PMC9334596
